# PubChem BioAssay (Tox21)
# Records with an inconclusive call do not appear. Entries that show only a call come without a potency. The source holds several records for some structures; these can differ, active in one and inactive in another. Calls of active or inactive are those of the source. Unless noted, calls follow the shape of the full dose curve.
# Experiments:
# [1] = Nuclear factor erythroid 2-related factor 2/antioxidant responsive element (Nrf2/ARE) small molecule agonists: qHTS cell viability counter screen in human keratinocytes (AID 1919968; active = well fitted curve in the direction sought with a large enough effect in the repeat runs; an effect the other way counts as inactive or inconclusive; also: nearly all actives have a fitted effect of over 55% in size)
# Procedure, shortened: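 Stably transfected HaCaT (KeratinoSens), 1,500/well. Test agents in DMSO were applied for 23 h, 37 C/5% CO2. CellTiter-Fluor was incubated 1 h before the fluorescence read.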
# [2] = Nuclear factor erythroid 2-related factor 2/antioxidant responsive element (Nrf2/ARE) small molecule agonists: luciferase reporter gene qHTS assay in human keratinocytes (AID 1919969); also: nearly all actives have a fitted effect of over 35% in size
# [3] = target: Gonadotropin-releasing hormone receptor (Homo sapiens) (UniProt P30968); assay: Human gonadotropin-releasing hormone receptor (GnRHR) small molecule agonists, calcium flux assay in GnRHR-HEK293 cells (AID 1920063); also: nearly all actives have a fitted effect of over 35% in size
# Sequence of Gonadotropin-releasing hormone receptor (Homo sapiens) (P30968 whole entry, looked up): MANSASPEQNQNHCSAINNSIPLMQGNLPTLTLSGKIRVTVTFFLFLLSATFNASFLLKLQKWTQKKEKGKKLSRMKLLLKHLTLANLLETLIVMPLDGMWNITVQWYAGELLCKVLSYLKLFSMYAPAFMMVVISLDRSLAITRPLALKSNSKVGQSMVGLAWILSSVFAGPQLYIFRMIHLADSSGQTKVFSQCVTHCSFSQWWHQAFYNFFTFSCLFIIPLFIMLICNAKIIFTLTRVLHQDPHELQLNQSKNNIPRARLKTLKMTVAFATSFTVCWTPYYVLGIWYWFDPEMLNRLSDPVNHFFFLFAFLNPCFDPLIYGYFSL
# Procedure, shortened: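 Stable human GnRHR HEK293 line. 18 h plating, then calcium dye for 1 h at 37 C. Agonist-mode compound addition from DMSO stocks; fluorescence monitored 3 min.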
# [4] = target: KiSS-1 receptor (Homo sapiens) (UniProt Q969F8); assay: Human kisspeptin (KISS1R) small molecule agonists, calcium flux assay in KISS1R-HEK293 cells (AID 1920064; active = well fitted curve in the direction sought with a large enough effect in the repeat runs; an effect the other way counts as inactive or inconclusive)
# Sequence of KiSS-1 receptor (Homo sapiens) (Q969F8 whole entry, looked up): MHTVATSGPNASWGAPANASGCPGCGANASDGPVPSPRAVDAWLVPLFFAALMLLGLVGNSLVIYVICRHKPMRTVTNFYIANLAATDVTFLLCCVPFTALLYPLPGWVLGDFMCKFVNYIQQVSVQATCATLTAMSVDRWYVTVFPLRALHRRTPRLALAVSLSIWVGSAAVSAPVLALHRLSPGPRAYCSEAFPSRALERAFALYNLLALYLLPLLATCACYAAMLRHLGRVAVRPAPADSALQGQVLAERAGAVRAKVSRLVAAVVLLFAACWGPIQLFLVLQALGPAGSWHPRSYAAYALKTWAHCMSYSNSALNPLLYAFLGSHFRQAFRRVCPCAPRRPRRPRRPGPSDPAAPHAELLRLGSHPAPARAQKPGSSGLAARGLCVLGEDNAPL
# Procedure, shortened: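 After overnight (18 h) culture at 37 C/5% CO2, human KISS1R-HEK293 cells received calcium dye for 1 h, then test compound; emission at 540 nm (excitation 480 nm) was tracked for 3 min.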
# [5] = G protein-coupled receptor (GPCR) small molecule agonists, calcium flux assay: HEK293 wild type cell line counter screen (AID 1920065)
# Procedure, shortened: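 Following 18 h incubation at 37 C/5% CO2, plates got calcium dye for 1 h; compounds, ATP or DMSO were then pinned in and fluorescence followed kinetically (480/540 nm).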
# [6] = p53 small molecule agonists, cell-based qHTS assay with human liver microsomes (AID 1963577)
# Procedure, shortened: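 p53RE-bla reporter cells were pre-incubated 5 h at 37 C, then treated with compounds plus human liver microsomes (0.5 mg/mL final) and NADPH (0.5 mg/mL final) for 16 h at 37 C. Beta-lactamase activity was read by LiveBLAzer fluorescence after 2 h at room temperature.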
# [7] = p53 small molecule agonists, cell-based qHTS assay with rat liver microsomes (AID 1963578)
# Procedure, shortened: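 p53RE-bla cells were exposed to compounds together with rat liver microsomes (0.5 mg/mL final) and NADPH (0.5 mg/mL final) for 16 h at 37 C, then read by LiveBLAzer beta-lactamase fluorescence after 2 h at room temperature.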
# [8] = p53 small molecule agonists, cell-based qHTS assay with human liver microsomes: qHTS cell viability counter screen (AID 1963579); also: nearly all actives have a fitted effect of over 45% in size
# Procedure, shortened: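 p53RE-bla cells (4,000/well) were pre-incubated 5 h at 37 C, then given compounds in DMSO plus human liver microsomes (0.5 mg/mL final) and NADPH (0.5 mg/mL final) for 16 h at 37 C. Viability was read by CellTiter-Glo luminescence.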
# [9] = p53 small molecule agonists, cell-based qHTS assay with rat liver microsomes: qHTS cell viability counter screen (AID 1963580); also: nearly all actives have a fitted effect of over 45% in size
# Procedure, shortened: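 After the beta-lactamase ratio was read, CellTiter-Glo was added to the same wells and luminescence measured at 30 min; cells had been treated 16 h at 37 C with compounds, rat liver microsomes and NADPH (0.5 mg/mL final each).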
# [10] = p53 small molecule agonists, cell-based qHTS assay: qHTS cell viability counter screen (AID 1963581); also: nearly all actives have a fitted effect of over 45% in size
# Procedure, shortened: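 qHTS counter screen: 16 h compound exposure at 37 C of p53RE-bla HCT-116 cells (4,000 per well, seeded 5 h prior), cell viability by ATP luminescence.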
# [11] = p53 small molecule agonists, cell-based qHTS assay (AID 1963582; active = well fitted activation curve with a large enough effect in the signal ratio in the repeat runs, not every such curve was filed as active; the % refers to the signal ratio)
# Procedure, shortened: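 Measured: fluorescence from cleaved LiveBLAzer substrate. System: p53RE-bla cells, 16 h compound treatment at 37 C, 2 h substrate step at room temperature.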
# [12] = target: 5-hydroxytryptamine receptor 2A (Homo sapiens) (UniProt P28223); assay: 5-hydroxytryptamine receptor 2A (HTR2A) small molecule antagonists, cell-based qHTS assay (AID 1963586); also: nearly all actives have a fitted effect of over 45% in size
# Sequence of 5-hydroxytryptamine receptor 2A (Homo sapiens) (P28223 whole entry, looked up): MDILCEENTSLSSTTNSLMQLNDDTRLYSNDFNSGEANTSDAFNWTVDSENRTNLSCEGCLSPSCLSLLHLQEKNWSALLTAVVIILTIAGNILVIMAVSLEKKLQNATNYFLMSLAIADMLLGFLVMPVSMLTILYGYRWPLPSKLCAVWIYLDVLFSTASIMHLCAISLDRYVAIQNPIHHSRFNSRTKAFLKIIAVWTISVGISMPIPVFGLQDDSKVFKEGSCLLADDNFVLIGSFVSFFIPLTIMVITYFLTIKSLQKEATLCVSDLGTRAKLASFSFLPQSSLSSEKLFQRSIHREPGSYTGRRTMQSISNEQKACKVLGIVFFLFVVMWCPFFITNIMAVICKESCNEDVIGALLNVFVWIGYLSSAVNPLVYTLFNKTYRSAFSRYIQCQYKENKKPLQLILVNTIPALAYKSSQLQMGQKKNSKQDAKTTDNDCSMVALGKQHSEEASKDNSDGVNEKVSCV
# Procedure, shortened: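 CHO cells stably expressing human HTR2A were plated for 18 h at 37 C, then loaded with calcium dye for 1 h. Compounds were preincubated 5 min at room temperature before DOI (4 nM solution) was added. Kinetic fluorescence was read for 3 min.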
# [13] = target: 5-hydroxytryptamine receptor 2A (Homo sapiens) (UniProt P28223); assay: 5-hydroxytryptamine receptor 2A (HTR2A) small molecule agonists, cell-based qHTS assay (AID 1963587); also: nearly all actives have a fitted effect of over 30% in size
# Procedure, shortened: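 CHO cells stably expressing human HTR2A, plated 18 h, loaded with calcium dye 1 h at 37 C. Agonist mode: compounds added and intracellular calcium fluorescence recorded kinetically for 2 min at 1 sec intervals.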
# [14] = target: Muscarinic acetylcholine receptor M1 (Homo sapiens) (UniProt P11229); assay: Cholinergic receptor muscarinic 1 (CHRM1) small molecule antagonists, cell-based qHTS assay (AID 1963588); also: nearly all actives have a fitted effect of over 40% in size; also: potency is read from the fitted curve at half-maximal effect
# Sequence of Muscarinic acetylcholine receptor M1 (Homo sapiens) (P11229 whole entry, looked up): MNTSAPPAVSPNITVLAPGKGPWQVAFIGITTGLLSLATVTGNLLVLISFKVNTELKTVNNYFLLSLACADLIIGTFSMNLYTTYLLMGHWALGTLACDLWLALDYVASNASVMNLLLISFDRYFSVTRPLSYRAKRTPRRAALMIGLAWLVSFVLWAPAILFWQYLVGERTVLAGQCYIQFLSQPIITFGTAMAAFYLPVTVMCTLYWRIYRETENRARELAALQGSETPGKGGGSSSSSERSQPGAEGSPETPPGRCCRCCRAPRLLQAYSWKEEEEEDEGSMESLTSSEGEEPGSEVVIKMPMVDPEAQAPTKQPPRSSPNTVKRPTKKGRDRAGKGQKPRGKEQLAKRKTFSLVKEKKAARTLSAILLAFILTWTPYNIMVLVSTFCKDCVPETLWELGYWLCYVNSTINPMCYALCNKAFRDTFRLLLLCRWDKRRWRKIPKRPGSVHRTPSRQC
# Procedure, shortened: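 Compounds were tested at 15 concentrations in three independent runs. Dye-loaded CHRM1-CHO cells were exposed 5 min at room temperature before stimulation by acetylcholine added at 50nM. Intracellular calcium was read kinetically on FDSS for 3 min.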
# [15] = target: Muscarinic acetylcholine receptor M1 (Homo sapiens) (UniProt P11229); assay: Cholinergic receptor muscarinic 1 (CHRM1) small molecule agonists, cell-based qHTS assay (AID 1963589); also: nearly all actives have a fitted effect of over 35% in size
# Procedure, shortened: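 Kinetic fluorescence (1 s intervals) of calcium-sensitive dye in human M1 CHO cells after compound addition; cells pre-incubated 18 h at 37 C/5% CO2 and dye-loaded 1 h.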
# [16] = cAMP Responsive Elements (CRE) small molecule agonists, cell-based qHTS assay (AID 1963590)
# Procedure, shortened: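 Test agents in DMSO were incubated 3 h at 37 C/5% CO2 with CRE-bla HEK 293T cells seeded 18 h earlier; LiveBLAzer B/G FRET substrate was added and read after 2 h at room temperature.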
# [17] = cAMP Responsive Elements (CRE) small molecule antagonists, cell-based qHTS assay (AID 1963591; active = well fitted inhibition curve with a large enough effect in the signal ratio in the repeat runs, not every such curve was filed as active; the % refers to the signal ratio)
# Procedure, shortened: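 Reporter line CRE-bla HEK 293T in dialyzed-FBS DMEM; cells preincubated 18 h, treated 3 h with compound plus NKH477 (0.25 uM final); LiveBLAzer FRET, 2 h RT.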
# [18] = target: Beta-2 adrenergic receptor (Homo sapiens) (UniProt P07550); assay: Adrenergic beta2 receptor (ADRB2) small molecule antagonists, cell-based qHTS assay (AID 1963592); also: series mostly up to about 92 µM; nearly all actives have a fitted effect of over 50% in size
# Sequence of Beta-2 adrenergic receptor (Homo sapiens) (P07550 whole entry, looked up): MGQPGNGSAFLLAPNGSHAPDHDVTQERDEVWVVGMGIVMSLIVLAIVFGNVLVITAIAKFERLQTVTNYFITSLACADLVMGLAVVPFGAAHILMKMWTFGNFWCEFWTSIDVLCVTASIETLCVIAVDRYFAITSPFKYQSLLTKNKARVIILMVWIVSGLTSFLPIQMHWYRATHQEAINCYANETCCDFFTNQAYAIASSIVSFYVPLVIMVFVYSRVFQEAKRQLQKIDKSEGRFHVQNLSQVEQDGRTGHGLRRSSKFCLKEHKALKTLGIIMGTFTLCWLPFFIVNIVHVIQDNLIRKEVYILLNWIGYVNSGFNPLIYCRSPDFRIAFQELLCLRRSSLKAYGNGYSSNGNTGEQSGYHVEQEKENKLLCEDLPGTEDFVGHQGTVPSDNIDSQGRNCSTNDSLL
# Procedure, shortened: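 Assay format: CHO-ADRB2 cells, 18-20hr seeding at 37C/5% CO2, then compound plus 1nM isoproterenol agonist mix for 0.5hr RT. Homogeneous time-resolved fluorescence cAMP detection after 1hr, expressed as 665/615 nm ratio.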
# [19] = target: D(2) dopamine receptor (Homo sapiens) (UniProt P14416); assay: Dopamine D2 receptor (DRD2) small molecule agonists, cell-based qHTS assay (AID 1963594); also: nearly all actives have a fitted effect of over 35% in size
# Sequence of D(2) dopamine receptor (Homo sapiens) (P14416 whole entry, looked up): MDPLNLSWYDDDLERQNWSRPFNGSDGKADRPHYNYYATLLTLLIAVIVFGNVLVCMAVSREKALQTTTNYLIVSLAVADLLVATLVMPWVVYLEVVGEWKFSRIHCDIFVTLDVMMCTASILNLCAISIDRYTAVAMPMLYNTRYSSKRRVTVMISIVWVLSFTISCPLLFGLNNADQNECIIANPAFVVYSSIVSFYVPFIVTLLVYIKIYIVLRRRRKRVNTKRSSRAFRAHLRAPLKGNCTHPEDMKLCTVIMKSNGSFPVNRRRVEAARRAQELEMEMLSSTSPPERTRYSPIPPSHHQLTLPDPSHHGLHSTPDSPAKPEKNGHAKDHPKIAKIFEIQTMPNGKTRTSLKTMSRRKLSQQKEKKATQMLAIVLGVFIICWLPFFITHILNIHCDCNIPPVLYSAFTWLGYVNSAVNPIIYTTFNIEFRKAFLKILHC
# Procedure, shortened: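 HEK293 cells stably expressing human DRD2, pre-treated with PDE inhibitor Ro20-1724 (0.1 mM final) and compound 10 min at room temperature, then stimulated with NKH477 (200nM […]) for 30 min. cAMP read by HTRF (665/620 nm).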
# [20] = target: D(2) dopamine receptor (Homo sapiens) (UniProt P14416); assay: Dopamine D2 receptor (DRD2) small molecule antagonists, cell-based qHTS assay (AID 1963595; active = well fitted inhibition curve with a large enough effect in the signal ratio in the repeat runs, with a control signal flat; the % refers to the signal ratio)
# Procedure, shortened: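 HEK293 cells stably expressing DRD2, preincubated with 0.1 mM Ro20-1724 and compounds 10 min, were stimulated with 200 nM NKH477 plus 12 nM quinpirole for 30 min at room temperature; cAMP measured by HTRF (665/620 nm).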
SMILES,Potency [1],Potency [2],Potency [3],Potency [4],Potency [5],Potency [6],Potency [7],Potency [8],Potency [9],Potency [10],Potency [11],Potency [12],Potency [13],Potency [14],Potency [15],Potency [16],Potency [17],Potency [18],Potency [19],Potency [20]
OC[P+](CO)(CO)CO,inactive,inactive,inactive,inactive,inactive,inactive,inactive,inactive,inactive,inactive,inactive,inactive,inactive,inactive,inactive,inactive,inactive,inactive,inactive,inactive
Nc1ccc(-c2ccc(N)cc2)cc1,inactive,inactive,inactive,inactive,inactive,inactive,inactive,inactive,inactive,inactive,inactive,inactive,inactive,inactive,inactive,inactive,inactive,inactive,inactive,inactive
O=[N+]([O-])c1cccc2ccccc12,inactive,inactive,inactive,inactive,inactive,inactive,inactive,inactive,inactive,inactive,inactive,inactive,inactive,inactive,inactive,inactive,inactive,inactive,inactive,inactive
CC(C)c1ccc(CO)cc1,inactive,inactive,inactive,inactive,inactive,inactive,inactive,inactive,inactive,inactive,inactive,inactive,inactive,inactive,inactive,inactive,inactive,inactive,–,inactive
CNC(C)(C)Cc1ccccc1,inactive,inactive,inactive,inactive,inactive,inactive,inactive,inactive,inactive,inactive,inactive,inactive,inactive,inactive,inactive,inactive,inactive,inactive,inactive,inactive
COc1cc2c(cc1OC)[C@@]13CCN4CC5=CCO[C@H]6CC(=O)N2[C@H]1[C@H]6[C@H]5C[C@H]43,inactive,inactive,inactive,inactive,inactive,inactive,inactive,inactive,inactive,inactive,inactive,inactive,inactive,inactive,inactive,inactive,inactive,inactive,–,inactive
CCCCON=O,inactive,inactive,inactive,inactive,inactive,inactive,inactive,inactive,inactive,inactive,inactive,inactive,inactive,inactive,inactive,inactive,inactive,inactive,–,inactive
CC(C)(C1CCC(O)CC1)C1CCC(O)CC1 (configuration not stated),inactive,inactive,inactive,inactive,inactive,inactive,inactive,inactive,inactive,inactive,inactive,inactive,inactive,inactive,inactive,inactive,inactive,inactive,inactive,inactive
COCC(=O)N(c1c(C)cccc1C)[C@H](C)C(=O)OC,inactive,inactive,inactive,inactive,inactive,inactive,inactive,inactive,inactive,inactive,inactive,inactive,inactive,inactive,inactive,inactive,inactive,inactive,inactive,inactive
O=Cc1ccc(Cl)cc1Cl,inactive,inactive,inactive,inactive,inactive,inactive,inactive,inactive,inactive,inactive,inactive,inactive,inactive,inactive,inactive,inactive,inactive,inactive,inactive,inactive
CCN,inactive,inactive,inactive,inactive,inactive,inactive,inactive,inactive,inactive,inactive,inactive,inactive,inactive,inactive,inactive,inactive,inactive,inactive,inactive,inactive
NC(=O)O,inactive,inactive,inactive,inactive,inactive,inactive,inactive,inactive,inactive,inactive,inactive,inactive,inactive,inactive,inactive,inactive,inactive,inactive,inactive,inactive
O=C1CCCO1,inactive,inactive,inactive,inactive,inactive,inactive,inactive,inactive,inactive,inactive,inactive,inactive,inactive,14.6 µM (active) and inactive,inactive,inactive,inactive,inactive,inactive,inactive
Nc1ncc([N+](=O)[O-])s1,inactive,inactive,inactive,inactive,inactive,inactive,inactive,inactive,inactive,inactive,inactive,inactive,inactive,inactive,inactive,inactive,inactive,inactive,inactive,inactive
OCC(O)CCl (configuration not stated),inactive,inactive,inactive,inactive,inactive,inactive,inactive,inactive,inactive,inactive,inactive,inactive,inactive,inactive,inactive,inactive,inactive,inactive,inactive,inactive
